The record followed here is PubChem BioAssay AID828 (The Scripps Research Institute Molecular Screening Center, 2007).

Structures are written as SMILES. Among all 140,000 compounds or so, about 550 (0.39%) were called active. Only a selection was taken, and actives are over-represented in it overall. Unmarked numbers belong to inactive results. No stated cut-off is given here; in the data, active means inhibition above about 27%; inactive means the rest.

Chain of Galanin receptor type 2 (Homo sapiens) (O43603 whole entry, looked up): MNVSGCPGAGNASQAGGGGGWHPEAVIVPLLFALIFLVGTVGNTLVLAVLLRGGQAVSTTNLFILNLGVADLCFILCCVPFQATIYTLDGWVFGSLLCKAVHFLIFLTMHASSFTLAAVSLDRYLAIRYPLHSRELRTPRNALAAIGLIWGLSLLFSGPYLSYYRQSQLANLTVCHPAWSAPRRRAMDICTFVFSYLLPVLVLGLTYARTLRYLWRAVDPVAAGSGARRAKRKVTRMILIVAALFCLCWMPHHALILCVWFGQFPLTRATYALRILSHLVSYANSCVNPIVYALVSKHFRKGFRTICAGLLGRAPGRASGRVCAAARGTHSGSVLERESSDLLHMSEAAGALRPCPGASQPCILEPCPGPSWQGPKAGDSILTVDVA

The test concerns the target Galanin receptor type 2 (Homo sapiens) (UniProt O43603). The test is described as follows: GALR2 antagonists in receptor-expressing cells, primary screen (AID 828).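 Further: cells stimulated with galanin 1-16 at roughly its EC80; 0% = agonist challenge control and 100% = basal control without agonist.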 The following applies: antagonist mode, at 4 µM, hits give high values.
The term inhibition denotes the relative decrease from the control value, in per cent. As to `O=[N+]([O-])c1ccc(N2CCN(S(=O)(=O)c3ccccc3)CC2)cc1N1CCc2ccccc2C1`, the inhibition is 1.38%.

Regarding `COc1ccc(N(C(=O)c2ccc(C)cc2)S(=O)(=O)c2cccs2)cc1`, the inhibition is 5.74%.

On to `Cc1nn(-c2ccccc2)c(-n2cccc2)c1C(=O)O`, for which the inhibition is 8.6%.

Regarding `Cc1cc(C(=O)COC(=O)CNC(=O)c2ccc(F)cc2)c(C)n1Cc1ccco1`, the inhibition is 3.46%.

Turning to `COc1ccc(/C=C2/C(=O)OCc3cc(OC)c(OC)cc32)c(OC)c1`, the inhibition was 2.64%.

For `COC(=O)COc1ccc2oc(=O)cc(C)c2c1`, the inhibition is 4.15%.

As for `Cc1cc(C)nc(SC2CCCCC2NS(=O)(=O)c2ccc(Cl)cc2)n1` (stereo not drawn), the inhibition was -14.2%.

As to `COc1ccc(NC(=O)c2nc(-n3nc(C)cc3C)ccc2Cl)cc1Cl`, the inhibition was -4.22%.

Consider `CCCCN(CC)C(=O)c1ccc2c(c1)OCO2`, for which the inhibition is -4.88%.

For the molecule `COc1ccc(Nc2nc(NCc3ccco3)nc(N/N=C/c3ccccc3Cl)n2)cc1`, the inhibition is -5.3%.

Take `O=C(/C=C/c1ccccc1)Nc1nnc(SCC(=O)c2ccc3ccccc3c2)s1`: the inhibition was -9.23%.

Turning to `CCCn1nc(C(=O)Nc2ccc3nc(C)sc3c2)c2ccccc2c1=O`, the inhibition is -3.02%.

Regarding `CC(=O)NC1C(Oc2ccc(C)cc2)OC2COC(c3ccco3)OC2C1O` (stereo not drawn), the inhibition was 11.3%.

For the molecule `N=C1C(=O)OCC1c1ccccc1NC(=O)CN1CCCCC1` (stereo not drawn), the inhibition is 0.12%.

Turning to `O=C1C2C3C=CC(C4CC34)C2C(=O)N1c1nccs1` (stereo not drawn), the inhibition was -7.75%.

As to `COc1ccc(C2NC(=S)NC3=C2CCc2ccccc23)cc1OC` (stereo not drawn), the inhibition was -4.17%.

`COc1ccc(C2COC(=O)C2=N)c(NC(=O)c2ccccc2)c1` (stereo not drawn): the inhibition was -8.91%.

For `CC(C)(C)NC(=O)COC(=O)c1cc(Br)ccc1Cl`, the inhibition is -2.97%.

On to `CN(C)c1ccc(C(CNC(=O)c2ccc(F)cc2)c2c[nH]c3ccccc23)cc1` (stereo not drawn), for which the inhibition is 5.85%.

Take `O=C(Nn1c(SCc2ccc([N+](=O)[O-])cc2)nc2ccccc2c1=O)c1ccc(F)cc1`: the inhibition was -6.11%.

For the molecule `Fc1ccc2[nH]c3c(N4CCN(Cc5ccc6c(c5)OCO6)CC4)ncnc3c2c1`, the inhibition was 44.8% (active).

Regarding `COc1ccc(C)cc1NC(=O)c1[nH]c(C)c(C(C)=O)c1C`, the inhibition is 27.2% (active).

For the molecule `c1ccc2[nH]c(-c3nc4ccccc4[nH]3)nc2c1`, the inhibition is 35.5% (active).

For `Cc1cc(C)cc(OCC(=O)Nc2nc3ccc([N+](=O)[O-])cc3s2)c1`, the inhibition was 7.65%.

Consider `COc1ccc(NS(=O)(=O)c2cc(NC(=O)/C=C/c3cc(OC)c(OC)c(OC)c3)ccc2N2CCCCC2)cc1`, for which the inhibition is 5.85%.

On to `CNC(=O)c1ccsc1NC(=O)c1ccc(S(=O)(=O)N2CCOCC2)cc1`, for which the inhibition was -4.99%.

On to `O=C(Oc1ccc([N+](=O)[O-])cc1)c1ccc(Cl)c(S(=O)(=O)N2CCCCC2)c1`, for which the inhibition is -9.96%.

For the molecule `O=C(CC1NCCNC1=O)Nc1cc(Cl)cc(Cl)c1` (stereo not drawn), the inhibition is -4.41%.

As for `COc1ccc(C2CC(c3cccs3)=NN2C(=O)COC(=O)c2cc3ccccc3cc2O)cc1OC` (stereo not drawn), the inhibition was 12.7%.

`CC1CCc2sc(C(=O)N/N=C/C3CCCCC3)cc2C1` (stereo not drawn): the inhibition was -7.82%.

With `COC(=O)Cc1cc(=O)oc2c(C)c(O)ccc12`, the inhibition was 39.2% (active).

Take `Cc1cc(C)c[n+](-c2nc3ccccc3nc2[N-]S(=O)(=O)c2cccs2)c1`: the inhibition is -5.36%.

For the molecule `CCc1cccc(C)c1NC(=O)COC(=O)Cc1ccsc1`, the inhibition is 5.66%.

For `CCOC(=O)NC(=O)CSc1nnc(SCCC(=O)O)s1`, the inhibition was -4.2%.

With `CC(=O)Nc1ccc(NC(=O)C(C)OC(=O)c2ccccc2C(=O)c2ccc(Cl)c([N+](=O)[O-])c2)cc1` (stereo not drawn), the inhibition is 25.8%.

As for `O=[N+]([O-])c1cc(S(=O)(=O)N2CCCC2)ccc1NN=C1CCCC1`, the inhibition was -1.82%.

In the case of `COc1ccc(C(C(=O)NC2CCCCC2)N(C(=O)CCl)c2ccccc2Cl)cc1` (stereo not drawn), the inhibition is 3.18%.

For `Cc1ccc(-n2nc(C)c(/C=N/NC(=O)c3cccs3)c2Cl)cc1`, the inhibition was -3.43%.

Regarding `COC(=O)C(NC(=O)c1ccc(OC)cc1)(Nc1ncc(S(=O)(=O)c2ccc([N+](=O)[O-])cc2)s1)C(F)(F)F` (stereo not drawn), the inhibition is -4.68%.

As for `CCc1ccc(C2C(C#N)=C(N)N(N(C)C)C3=C2C(=O)CCC3)s1` (stereo not drawn), the inhibition is -4.14%.

In the case of `CC(=O)Nc1ccc(S(=O)(=O)NC(C)C(=O)OCC(=O)NC2CCCC2)cc1` (stereo not drawn), the inhibition is 11.3%.

As for `O=C(COc1ccccc1F)NNC(=O)c1ccc(N2CCCCC2)c([N+](=O)[O-])c1`, the inhibition was -5.34%.

As for `CCOc1ccc(NC(=O)Nc2cc(C)ccc2OC)cc1`, the inhibition is 1.77%.

Regarding `CCOC(=O)c1cc2c(=O)n3ccccc3nc2n(CC(C)C)c1=NC(=O)c1c(-c2c(F)cccc2Cl)noc1C`, the inhibition was -2.98%.

For `COc1ccc(NC(=O)COC(=O)c2ccc(NS(=O)(=O)/C=C/c3ccccc3)cc2)cc1`, the inhibition is 9.83%.

Regarding `O=C(NC(Nc1nc2ccc([N+](=O)[O-])cc2s1)(C(F)(F)F)C(F)(F)F)c1ccccc1`, the inhibition is 88.7% (active).

With `Cc1cccc(-n2c(C)cc(/C=N/NC(N)=S)c2C)c1`, the inhibition was -7.75%.

Turning to `CCc1ccc2c(c1)C1(NN=C(c3ccccc3)S1)C(=O)N2` (stereo not drawn), the inhibition was 28.2% (active).

In the case of `CCCc1cc(=O)oc2c(C)c(O)c(CN3CCCCC3)cc12`, the inhibition was -0.41%.

As for `COc1ccc(-c2cc(C(=O)NC(Cc3c[nH]c4ccccc34)C(=O)O)c(C)o2)cc1OC` (stereo not drawn), the inhibition is 2.65%.

For the molecule `O=C1CCCN1CCCNc1ncnc2c1[nH]c1ccccc12`, the inhibition was 22.8%.

Turning to `COc1cccc(NC(=O)Cc2ccc(C)cc2)c1`, the inhibition was 4.68%.

In the case of `O=C1Nc2ccccc2C12Nc1ccccc1S2` (stereo not drawn), the inhibition was 6.08%.

Regarding `COc1ccc(-c2nn(C)c(=O)c3ccccc23)cc1NC(=O)COc1ccccc1`, the inhibition was 2.22%.

As to `CC(NC(=S)Nc1ccc(S(N)(=O)=O)cc1)c1ccc2c(c1)OCO2` (stereo not drawn), the inhibition is 4.43%.

Turning to `CCCSc1nc2[nH]ncc2c(=O)[nH]1`, the inhibition is -7.72%.

`COc1ccc(/C=N/Nc2ncnc3sc4c(c23)CCCC4)cc1O`: the inhibition was 0.22%.

For the molecule `O=S(=O)(/N=C(/Nc1ccccc1)c1ccccc1)c1cccs1`, the inhibition is -10.3%.

As for `CC(C)(C)c1ccc(C(=O)CSc2ncn[nH]2)cc1`, the inhibition is 4.68%.

In the case of `CSCCC(Nc1ccc(S(=O)(=O)N2CCOCC2)cc1[N+](=O)[O-])C(=O)OCC(=O)N(C(C)C)C(C)C` (stereo not drawn), the inhibition is 0.86%.

On to `Cc1cc(C)c(C#N)c(SCC(=O)NN2CC(=O)N(c3ccccc3F)CC2=O)n1`, for which the inhibition is 12.2%.

`Nc1nc(CC(=O)CSc2ccc(Cl)cc2)nc(Nc2ccc(F)cc2)n1`: the inhibition was 5.35%.

With `CN(c1ccccc1)S(=O)(=O)c1cccc(NC(=O)Cc2c(F)cccc2Cl)c1`, the inhibition is 6.13%.

For the molecule `COc1ccc(NC(=O)CN(Cc2ccccc2)S(C)(=O)=O)cc1OC`, the inhibition was -9.1%.

For the molecule `CC1=C/C(=N\OS(=O)(=O)c2ccccc2)C=CC1=O`, the inhibition is 53.5% (active).

In the case of `O=C(Cc1cccs1)Nc1cccc(-c2nc3ccccc3[nH]2)c1`, the inhibition was 12.3%.

In the case of `COc1cc(C(=O)NCc2nnc(SCC(=O)Nc3nc4ccc(C)cc4s3)o2)cc(OC)c1OC`, the inhibition was -19.9%.

Turning to `Fc1ccc(N2N=C(c3cccs3)CC2c2ccco2)c(F)c1` (stereo not drawn), the inhibition was -13.2%.

For `Cc1cccc(-c2nc3ccccc3c(=O)n2NC(=O)Cc2ccc(Cl)cc2)c1`, the inhibition is -8.75%.

As for `COc1ccccc1C(=O)N1CC2(C)CC1CC(C)(C)C2` (stereo not drawn), the inhibition was 1.39%.

Consider `Fc1ccc2[nH]c3c(N4CCSCC4)ncnc3c2c1`, for which the inhibition is 22.8%.

Regarding `O=C(Nc1ccc2c(c1)OCO2)c1ccc(N2C(=O)c3ccccc3C2=O)cc1`, the inhibition was -3%.

Regarding `CC(C)(C)OC(=O)N/N=C/c1ccc(C(=O)O)cc1`, the inhibition is 1.78%.

`CC1CCCN(S(=O)(=O)c2ccc(N(C(=O)c3cnccn3)C(C(=O)NC3CCCCC3)c3cccs3)cc2)C1` (stereo not drawn): the inhibition is 8.87%.

Turning to `O=C(CSc1nc2ccc([N+](=O)[O-])cc2[nH]1)c1ccc(Cl)cc1`, the inhibition is 5.51%.

On to `c1ccc(-c2nnc(SCc3nc4ccccc4[nH]3)o2)cc1`, for which the inhibition was 27.2% (active).

As for `Cc1ccc(/C(N)=N/OC(=O)COc2ccc(Cl)c(C)c2)cc1`, the inhibition was 7.55%.

For `COCC(C)NC(=O)c1ccc(-n2nc(C(F)(F)F)cc2-c2cccs2)cc1` (stereo not drawn), the inhibition is -1.6%.

Consider `c1ccc(-c2[nH]ncc2-c2nc3ccccc3[nH]2)cc1`, for which the inhibition is 0.69%.

For the molecule `CC(C)(C)NCCCOc1ccc(Cl)cc1C(C)(C)C`, the inhibition was -7.15%.

Regarding `COc1cccc(-c2ccc(C#N)c(SCC(=O)NCCc3ccc(Cl)cc3)n2)c1`, the inhibition is 6.63%.

Turning to `COc1ccc(NC(=S)NCC2CCN(c3ccc(OC)cc3)C2)cc1` (stereo not drawn), the inhibition was -2.41%.

Regarding `O=C(NCCOCc1ccc(Cl)cc1)c1ncn[nH]1`, the inhibition is 6.29%.

As for `CSc1ccc(/C=N/NC(=O)c2cccc(Cl)c2)cc1`, the inhibition was 9.93%.

`CCOC(=O)/C(=N\Nc1cc(Cl)ccc1Cl)N1CCN(C)CC1`: the inhibition is -4.67%.

On to `COc1ccc(/C=C/C(=O)Nc2ccc3c(c2)OCCO3)cc1OC`, for which the inhibition was 12.7%.

Take `Cc1ccc(F)cc1NC(=O)Cc1nn(C)c(=O)c2ccccc12`: the inhibition is 39.3% (active).

Take `C=CCNC(=O)COC(=O)c1ccccc1C(=O)N(C)C1CCCCC1`: the inhibition was -14.8%.

Regarding `Cc1ccc(Nc2nc(CSc3nnc(-c4ccncc4)n3-c3ccccc3C)cs2)cc1`, the inhibition was -7.55%.

Take `CC[C@H]1CN2CCc3cc(OC)c(OC)cc3[C@@H]2C[C@@H]1C[C@H]1NCCc2cc(OC)c(OC)cc21`: the inhibition is 95% (active).

With `O=C(CCc1[nH]c2ccccc2c1Sc1ccccc1)N(CCO)CCO`, the inhibition is -2.04%.

For `COc1cc(OC)cc(-c2nc3ccccc3c(=O)n2NC(=O)c2cccnc2Cl)c1`, the inhibition was 1.33%.

Regarding `Clc1ccccc1SCc1nc2ccccc2[nH]1`, the inhibition was 7.26%.
